Most compounds without a hit are left out; they make up all but 1.8% or so of the library.
MBNL1-CUG inh – qHTS Assay for Inhibitors of MBNL1-poly(CUG) RNA binding; TR-FRET MBNL1-His/biotin-(CUG)12 binding, 665/545 ratio; Potency, µM (top dose mostly 57.5 µM), for inactives: top-dose activity change, negative = inhibition, hits mostly inhibitors; 280,000 compounds, 0.036% hits; active = well fitted inhibition curve with a large enough effect in the signal ratio, with a control signal flat, not every such curve was filed as active; inconclusive = small, poorly fitted or top-dose-only effect, or effect the other way, or a change in a side signal; inactive = no such curve, though single readings can be large or run the other way; the % refers to the signal ratio; also: potency is read from the fitted curve at half-maximal effect; % is scaled to controls: 0 for no effect and ±100 for the full control effect
Target sequence (Q9NR56 whole entry, looked up): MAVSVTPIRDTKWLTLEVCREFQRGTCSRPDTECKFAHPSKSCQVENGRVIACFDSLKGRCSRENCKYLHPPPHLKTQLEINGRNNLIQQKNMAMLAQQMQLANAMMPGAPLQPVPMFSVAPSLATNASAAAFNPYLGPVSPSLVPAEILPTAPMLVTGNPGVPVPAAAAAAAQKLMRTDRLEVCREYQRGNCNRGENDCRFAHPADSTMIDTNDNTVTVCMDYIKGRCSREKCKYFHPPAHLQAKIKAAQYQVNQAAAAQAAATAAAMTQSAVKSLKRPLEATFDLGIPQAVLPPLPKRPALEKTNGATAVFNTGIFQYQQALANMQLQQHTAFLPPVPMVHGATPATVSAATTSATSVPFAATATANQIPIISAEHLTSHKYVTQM
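TR-FRET readout: Ex 340 nm, 665/545 nm emission ratio, normalized to buffer-only (basal) and MBNL1-(CUG)12 controls. Complex of MBNL1-His with Biotin-(CUG)12, compounds 92 nM–58 uM, incubated 60 min at room temperature.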
ClpP mod – qHTS Assay for Activators of ClpP; ATP-dependent Clp protease proteolytic subunit (Bacillus subtilis (strain 168)), P80244; purified B. subtilis ClpP, FRET peptide cleavage, 20 min; Potency, µM (series often up to 57.5 µM), inactives show top-dose activity change, negative = active; 340,000 compounds, 1.9% hits; AID 651965, 2013; active = well fitted falling curve with a large enough effect; inconclusive = small, poorly fitted or top-dose-only effect; inactive = no such curve, though single readings can be large or run the other way; also: potency is read from the fitted curve at half-maximal effect; the source files actives as falling curves though it sought activators and does not explain the sign; nearly all actives have a fitted effect of over 65% in size
Target sequence (P80244 whole entry, looked up): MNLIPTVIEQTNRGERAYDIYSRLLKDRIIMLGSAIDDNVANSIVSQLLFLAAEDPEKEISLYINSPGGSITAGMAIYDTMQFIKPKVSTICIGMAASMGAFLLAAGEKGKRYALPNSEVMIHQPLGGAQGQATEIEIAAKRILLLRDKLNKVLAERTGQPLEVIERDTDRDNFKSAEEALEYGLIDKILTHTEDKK
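FRET quenching reversal measured ClpP activation: 10 microg/mL B. subtilis ClpP at pH 8 with the FRET-FV decapeptide, read at 430 nm after 320 nm excitation. The 20-min minus 0-min signal was scaled between DMSO/no-enzyme wells and ADEP (5.8 microM final).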
Mito fusion yeast – qHTS Assay for Small Molecule Inhibitors of Mitochondrial Division or Activators of Mitochondrial Fusion. S. cerevisiae fusion-defective mutant growth rescue, CellTiterGlo 48 h. Potency, µM (titrated, usually from 46.1 µM), without a hit: at the highest dose growth rescue (activation), most hits filed as activators. 320,000 compounds, 0.23% hits. AID 485298, 2010; also: potency is read from the fitted curve at half-maximal effect; % of control where 0% means no effect; nearly all actives have a fitted effect of over 45% in size
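Growth-rescue viability read-out: after 48 h at the non-permissive 37C in glycerol/ethanol YPEG, yeast mitochondrial fusion mutants are measured by CellTiterGlo luminescence; compounds (23 nl pinned per well) restoring growth score as division inhibitors or fusion activators.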
TCR act – Activators of T cell receptors: qHTS campaign; primary human leukocytes, anti-CD3, IL-2 HTRF, 48 h; Potency, µM (top dose mostly 9.22 µM), for inactives: top-dose activation of IL-2 secretion, most hits filed as activators; 330,000 tested, under 10 active; AID 504894, 2011; also: % of control where 0% means no effect
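IL-2 produced over 48 hr by a-CD3 bead-stimulated primary human leukocytes exposed to compounds was detected with a homogeneous time-resolved FRET immunoassay, 665nm acceptor signal after 320nm excitation.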
A-T KAP1 phos – qHTS Assay for Identifying a Potential Treatment of Ataxia-Telangiectasia | 320,000 compounds, 0.19% hits | AID 485349, 2010 | F2112 A-T fibroblasts, KAP-1 phosphorylation AlphaLISA; neocarzinostatin DNA damage 30 min before lysis | Potency, µM (top dose mostly 57.5 µM), for the others: at the top dose activation, most hits filed as activators; also: potency is read from the fitted curve at half-maximal effect; % of control where 0% means no effect; nearly all actives have a fitted effect of over 45% in size
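hTERT-immortalized A-T patient fibroblasts (F2112), 500 cells/well in OPTI-MEM, 1% FBS, got compounds for 60 min, then NCS for 30 min at 37C. Lysates were then assayed for phospho-KAP-1 by AlphaLISA (anti-pKAP1 donor, anti-KAP1 acceptor beads), 6 hr at 25C.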
Glioma ERSR ind – qHTS for Inducers of the Endoplasmic Reticulum Stress Response (ERSR) in Human Glioma: qHTS; AID 602332, 2012; 420,000 compounds, 0.02% hits; U87-MG GRP78 promoter luciferase reporter, 16 h; Potency, µM, without a hit: at the highest dose activation, hits mostly activators; also: potency is read from the fitted curve at half-maximal effect; series mostly up to about 76 µM; % of control where 0% means no effect; nearly all actives have a fitted effect of over 35% in size
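Stably transfected U87-MG human glioma cells carrying a GRP78-based luminescent sensor were seeded at 1000 cells/well, pin-dosed with compounds and incubated 16 h. Luciferase reagent was then added, and end-point luminescence was read after 10 min at room temperature.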
* hit, by the source's call; ? = inconclusive; / = no result shown; ! = not confirmed by another sample; [ ] = dose if it differs, or a comment. Unless noted, calls follow the shape of the dose curve; as a rule, active = well fitted curve in the direction sought with a large enough effect; inconclusive = small, poorly fitted or top-dose-only effect, or another doubt; inactive = no such curve, though single readings can be large; an effect the other way counts as inactive or inconclusive.

SMILES	MBNL1-CUG inh	ClpP mod	Mito fusion yeast	TCR act	A-T KAP1 phos	Glioma ERSR ind
Cc1nc(SCC(=O)NCc2ccco2)c2c3c(sc2n1)CCCC3	120%	-5%	3%	6%	-5%	-4%
COc1ccc2oc(C(=O)OCC(=O)N3CC(C)OC(C)C3)c(C)c2c1 (stereo unspecified)	0%	4%	2%	-4%	7%	-2%
CNC(=S)N/N=C/c1ccc2c(c1)OCCO2	/	-4%	1%	-2%[46.1 µM]	3.5µM*	2%
O=C(COCCOCCOCC(=O)Nc1c(I)cc(I)c(C(=O)O)c1I)Nc1c(I)cc(I)c(C(=O)O)c1I	/	/	/	/	/	-3%
COc1cccc(/C=N/NC(=O)CSc2nnc(C)n2-c2ccccc2)c1OC	1%	28µM*	1%	-13%	10%	2%
O=C(Nc1ccc2c(c1)OCCO2)c1ccccc1F	-6%	-4%	-2%	-8%	17%	-13%
CCCn1c(N)c(N(CCOC)C(=O)COC(=O)c2ccccc2NCCO)c(=O)[nH]c1=O	/	?	0%	-1%	/	0%
Cc1ccc(C2C3=C(CCCC3=O)Nc3nc(SCC(=O)NCc4ccco4)[nH]c(=O)c32)cc1 (stereo unspecified)	-3%	20µM*	-2%	-1%	1%	-1%
COCCCNC(=O)CSc1nc(-c2ccccc2)[nH]c1-c1ccc(C)cc1	/	25µM*	/	/	/	-3%
Nc1c2c(=O)oc(-c3ccccc3)cc2nn1-c1ccccc1	?	14µM*	10%	3%	-6%	9%
C=C1/C(=C\C=C2/CCC[C@@]3(C)[C@@H]([C@H](C)OCCC(C)(C)O)CC[C@@H]23)C[C@@H](O)C[C@@H]1O	/	/	/	/	/	-4%
CC(=O)c1ccccc1-c1ccc2c(c1)CC(CNC(=O)c1ccnc(Cl)c1)O2 (stereo unspecified)	/	/	/	/	/	-3%
CCc1nnc(NC(=O)C(CC)CC)s1	3%	0%	-1%	-1%	40µM*	0%
C[C@@]12C=Cc3occc3C1CC[C@@]13C[C@@H](CCC12)[C@@](O)(CO)C3 (stereo partly specified)	/	/	/	/	/	-3%
Cn1cccc1-c1nc2ccccc2n1Cc1ccccc1	0%	28µM*	26%	2%	-1%	-1%
COc1ccc(N2CCN(C(=O)COC(=O)c3oc4ccc(OC)cc4c3C)CC2)cc1	/	25µM*	4%	-3%	-1%	-3%
COc1ccc(OC)c(CCNC(=O)c2cc3cccc4c3n2CCS4)c1	/	32µM*	/	/	/	-3%
CCc1nc(N2CCOCC2)c(C#N)c2c1CCCC2	10%	95%	24%	2%	7%	-4%
O=C1CSC(c2cn(-c3ccccc3)nc2-c2cc3ccccc3oc2=O)N1Cc1ccco1 (stereo unspecified)	3%	32µM*	6%	-5%	7%	-5%
O=C(COc1ccc(Cl)cc1)Nc1ccc(Cc2ccncc2)cc1	12%	7.1µM*	?	2%[46.1 µM]	8%	-7%
Oc1ccc(CN2CCCCC2)nc1-c1ccccc1	7%	35µM*	0%	3%	5%	-1%
CC(=O)CC/C=C(\C)CC/C=C(/C)CC/C=C(\C)CCC=C(C)C	/	/	/	/	/	-2%
CCCCCOc1ccc(C2C(C(C)=O)=C(C)Nc3ncnn32)cc1OC (stereo unspecified)	-11%	11µM*	-3%	-1%	-4%	-2%
CCOC(=O)c1c(-c2ccccc2)oc2ccc(OCC(O)CNCCN(C)C)cc12 (stereo unspecified)	5%	35µM*	-48%	1%	40µM*	-9%
Cc1[nH]c2ccccc2c1C(c1c[nH]c2ccccc12)c1c(C)[nH]c2ccccc12	/	-7%	/	/	/	-5%
SMILES	MBNL1-CUG inh	ClpP mod	Mito fusion yeast	TCR act	A-T KAP1 phos	Glioma ERSR ind
COc1cc2c(cc1NC(=O)c1ccc3c(c1)OCO3)oc1ccccc12	9%	32µM*	-2%	-4%	10%	10%
Cc1ccccc1N(C)S(=O)(=O)c1nnc(NC(=O)C(C)C)s1	/	-2%	/	/	/	-2%
CCOC(=O)c1c(-c2ccc(C)cc2)csc1NC(=O)CCN1CCOCC1	-10%	-5%	13µM*	15%[46.1 µM]	8%	-7%
CCOC(=O)c1sc(Nc2nc3c(F)cccc3s2)cc1C	/	8.9µM*	2%	-4%[46.1 µM]	6%	1%
CCn1c(-c2ccccc2F)nc2cc(NC(C)=O)cc(C(=O)NCC3CCOCC3)c21	/	/	/	/	/	5%
CCOC(=O)c1c(NC(=O)c2cc3nc(-c4ccc(OC)cc4)cc(C(F)(F)F)n3n2)sc2c1CCC(C)C2 (stereo unspecified)	/	32µM*	/	/	/	-2%
CN(Cc1ccccc1)C(=O)COC(=O)c1cc(-c2ccc(Cl)s2)nc2ccccc12	19%	11µM*	9%	/	3%	-2%
Cc1cc(C)c2nc(N3CCCC(C(=O)NCc4ccccc4F)C3)sc2c1 (stereo unspecified)	/	1%	/	/	/	-1%
Nc1cccc2[nH]c(=O)c3ccccc3c12	/	28µM*	/	0%	/	-1%
CN(C)C1CCC(CC2CCc3ccccc32)CC1 (stereo unspecified)	/	?	/	/	/	4%
CC(C)CCNc1nc(-c2ccco2)c2c(c1C#N)CCCC2	4%	14µM*	11%	-4%	11%	-5%
COc1cc2ccccc2cc1C(=O)OCC(=O)Nc1ccc(Br)cc1	/	4%	/	/	/	-3%
Nc1nc(=S)[nH]c2n[nH]nc12	/	-2%	/	/	/	-2%
COC(=O)[C@@H]1CCCN1Cc1ccc2c(c1)CN(Cc1coc3ccccc3c1=O)CCO2	/	/	/	/	/	-6%
COc1ccc(C(C)=O)cc1CSc1nnc(Nc2ccc(C)cc2C)s1	8%	/	16µM*	8%[46.1 µM]	-2%	-4%
COc1ccc(C2=CC(c3cccc(C)c3)n3nnnc3N2)cc1 (stereo unspecified)	/	32µM*	/	/	/	-4%
S=C1NC2=C(CCC/C2=C\c2ccccc2)C(c2ccccc2)N1 (stereo unspecified)	18%	2%	10%	-2%[46.1 µM]	-8%	-3%
O=C(NCc1ccco1)c1ccccc1NS(=O)(=O)c1cccs1	-6%	-6%	5%	4%	-2%	-3%
CC(C)c1c(C(=O)N2CCCCC2c2cccnc2)cnn1-c1nccc(-c2cccs2)n1 (stereo unspecified)	/	/	/	/	/	-4%

Screening results (PubChem BioAssay)
